Bioassay records (PubChem BioAssay)
S2 tox: Viability Counterscreen for Primary qHTS for Inhibitors of ATXN expression; S2 cells (HEK-293 line with an ATXN2-luciferase reporter) viability, CellTiter-Fluor protease fluorescence, 24 h; Potency, µM (doses to about 56.7 µM), usual class: cytotoxic; 400,000 tested, 0.49% active; AID 651635, 2014; further: potency means the concentration at half of the fitted maximal effect; nearly all actives have a fitted effect of over 40% in size
TGFb inhibitor: qHTS for Inhibitors of TGF-b; HepG2 CAGA-GFP TGF-b/SMAD3 reporter, GFP fluorescence, 18 h; TGF-beta stimulated, 500 pg/mL final; Potency, µM (doses to about 46.1 µM), inactives show top-dose activity, negative = inhibition, most hits filed as inhibitors; 410,000 tested, 1.2% active; further: potency means the concentration at half of the fitted maximal effect; on the % scale 0 is the no-effect control and ±100 the full control effect; nearly all actives have a fitted effect of over 65% in size
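Per well, imaged GFP fluorescence of HEPG2 CAGA-GFP cells gives the signal; cells get compound, then TGF-beta (500 pg/mL final), 18 h at 37 degrees C; %Activity versus -TGF-beta and +DMSO controls.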
HepG2 viability: qHTS for Inhibitors of TGF-b: Cytotox Counterscreen | HepG2 CAGA-GFP viability, ATP luminescence, 18 h | Potency, µM (series often up to 46.1 µM), inactives show at the top dose activity change, negative = cytotoxicity, most hits filed as cytotoxic | 410,000 tested, 0.76% active; further: potency means the concentration at half of the fitted maximal effect
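CellTiter-Glo luminescence gave cytotoxicity after 18 hours at 37 degrees C. The cells were HepG2 CAGA-GFP in 1% FBS DMEM, stimulated with 500 pg/mL TGF-beta after compound addition. %Activity was normalised to no-cell wells (complete cell-killing) and DMSO (no toxicity), and curves were fitted and classified.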
D3 antag: qHTS of D3 Dopamine Receptor Antagonist: qHTS. D3R cells, DiscoveRx beta-arrestin luminescence, antagonist mode; hits give low values. max response, negative = inhibition, %. D(3) dopamine receptor (Homo sapiens), P35462. 360,000 tested, 2.5% active. AID 652054, 2013; in the data active means max response below about -50%; inconclusive means no clear call, values can overlap the other calls; further: on the % scale 0 is the no-effect control and ±100 the full control effect
Target sequence (P35462 whole entry, looked up): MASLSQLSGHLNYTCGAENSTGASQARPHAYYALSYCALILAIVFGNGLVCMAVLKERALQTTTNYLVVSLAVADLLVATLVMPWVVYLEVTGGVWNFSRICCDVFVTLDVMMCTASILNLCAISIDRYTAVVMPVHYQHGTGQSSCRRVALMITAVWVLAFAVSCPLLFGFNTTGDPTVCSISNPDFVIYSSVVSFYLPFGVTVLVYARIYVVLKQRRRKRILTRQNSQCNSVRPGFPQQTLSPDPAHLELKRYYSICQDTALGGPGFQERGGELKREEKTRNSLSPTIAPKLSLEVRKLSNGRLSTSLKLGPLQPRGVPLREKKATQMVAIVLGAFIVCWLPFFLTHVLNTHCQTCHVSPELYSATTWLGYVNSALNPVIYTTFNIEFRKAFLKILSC
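Cells plated overnight at 1500 cells/well, then exposed to library compounds with dopamine controls for 90 minutes at 37 degrees C. DiscoveRx reagent added for 30–60 minutes at room temperature; luminescence read, quantitative HTS format.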
D3 ag: qHTS of D3 Dopamine Receptor Agonist: qHTS | D3R DiscoveRx beta-arrestin cells, luminescence, 90 min | max activation, % | 410,000 tested, 0.58% active | AID 652048, 2013; in the data active means max activation above about 30%; further: 0% is about no effect
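Agonist-mode cell screen: cells plated at 1500/well and incubated overnight at 37 °C, then exposed to library compounds for 90 min at 37 °C. Detection reagent was added for 30–60 min at room temperature, and luminescence was read.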
ATXN2 expr inh: Primary qHTS for Inhibitors of ATXN expression; HEK-293 ATXN2-luciferase reporter, luminescence, 24 h; Potency, µM (titrated, usually from 57 µM), inactives show top-dose activity change, negative = inhibition, usual class: inhibitors; 360,000 tested, 0.72% active; further: potency means the concentration at half of the fitted maximal effect; on the % scale 0 is the no-effect control and ±100 the full control effect; nearly all actives have a fitted effect of over 55% in size
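qHTS (up to 57 uM final) was run with 24 h compound exposure of reporter cells at 37 °C. Each well was multiplexed: SteadyGlo luminescence measured ATXN2-luciferase expression after a fluorogenic Gly-Phe-AFC viability readout (25 uM final).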
Numbers without * were called inactive; i = inactive; ? = inconclusive; / = no result shown; ! = not active in a repeat. This is a sample that favours compounds with a hit; in the whole collection about 4.8% have one here. Unless noted, the call rests on the fitted dose curve; in most records, active means well fitted curve in the direction sought with a large enough effect; inconclusive means small, poorly fitted or top-dose-only effect, or another doubt; inactive means no such curve, though single readings can be large; an effect the other way counts as inactive or inconclusive.

SMILES | S2 tox | TGFb inhibitor | HepG2 viability | D3 antag | D3 ag | ATXN2 expr inh
CCOc1ccc(CNC(=O)C2CCN(c3nnc(-n4c(C)ccc4C)s3)CC2)cc1 | / | / | -31.6% | / | 3.0 | /
O=C1CCCN1CCCNCC(=O)N1c2ccccc2Sc2ccccc21 | i | 6.3% | -21.7% | -53.3* | -3.1 | 1.1%
COC(=O)c1cn(NC(=O)c2cc([N+](=O)[O-])ccc2F)c(=O)c2ccccc12 | i | -18.1% | -5.6% | -29.5 | -3.0 | 1.06µM*
COc1ccc(Cn2nc(-c3ccccc3)c(N3CCCCC3)cc2=O)cc1 | i | ? | 22.4µM* | 2.9 | -7.0 | -20.5%
CCc1cc2c(=O)c(-c3cnn(-c4ccccc4)c3)c(C)oc2cc1OCC(=O)Nc1ccc(F)c(F)c1 | i | -1.7% | 8.0% | -6.0 | -4.7 | -5.2%
COc1ccc2[nH]c(C)cc2c1 | / | -9.1% | -19.6% | / | / | /
CS(=O)(=O)c1ccc2nc(NC(=O)CCS(=O)(=O)c3ccccc3)sc2c1 | 31.6µM* | ? | 7.08µM* | -26.6 | 4.9 | ?
NC(=O)CSc1nnc(NC(=O)C23CC4CC(CC(C4)C2)C3)s1 | i | 21.5% | 10.6% | 10.7 | 40.4* | 45.4%
O=C(Nc1ccc(Cl)cc1)N1CCCN(Cc2ccc(F)cc2)C1 | ? | ? | 11.2µM* | -9.8 | -16.6 | ?
O=C(c1ccc(F)cc1)N1CCC(c2ccccc2)C1 (configuration not stated) | i | 18.6% | 19.7% | -65.1* | -8.4 | 43.6%
O=c1c2cccc3c2c(nn1CN1CCOCC1)-c1ccccc1-3 | i | -16.6% | -9.1% | 7.6 | 0.6 | -16.1%
Cc1ccc(-c2nnn3c2nc(NCc2ccc4c(c2)OCO4)c2ccccc23)cc1 | i | -39.2% | 9.1% | / | 3.3 | 21.6%
Cc1cc(CCCOc2c(C)cc(-c3noc(C(F)(F)F)n3)cc2C)on1 | i | / | / | / | / | -10.0%
COc1ccc(C(CNS(=O)(=O)c2ccc(NC(C)=O)c(OC)c2)N2CCCC2)cc1 (configuration not stated) | i | -1.6% | -5.2% | -53.9* | -2.0 | 2.6%
COc1ccc(CCNC(=O)c2nc(SCc3ccccc3F)ncc2Cl)cc1OC | / | ? | -27.4% | / | -11.8 | /
Cc1cc(C)c2cc(C(=O)N3CCC(N4CCCCC4)CC3)[nH]c2c1 | i | 10.9% | -6.5% | 3.0 | -5.3 | -13.3%
COc1ccc(C(=O)CC(=O)C(=O)Nc2ccc(C)cc2Cl)cc1 | i | 5.9% | -28.5% | -64.0* | 7.9 | -14.8%
CC(=O)Nc1ccccc1 | i | -6.8% | -20.4% | 31.1 | 15.5 | -10.5%
ClC(Cl)(Cl)c1nc2ccccc2n2nncc12 | ? | 15.8µM* | 20µM* | -27.7 | 6.6 | 12.6µM*
Cc1cccc(C(=O)Nc2ccc(OCc3cc(=O)n4ccc(C)cc4n3)cc2)c1 | / | 17.6% | -0.3% | / | 3.2 | /
CCCOc1ccc(CNC(=O)c2cc3ccccn3n2)cc1 | i | ? | -24.2% | / | -8.7 | 27.5%
CC(C)NC(=O)Cn1ccc2cc(S(=O)(=O)N3CCCCCC3)ccc21 | i | -21.7% | -8.6% | / | 0.7 | -7.0%
COc1ccc(F)cc1C(=O)C1CCCN(Cc2c(C)n(C)n(-c3ccccc3)c2=O)C1 (configuration not stated) | i | 0.5% | -8.3% | -55.3* | -19.8 | 0.0%
CCCCCCCCCCCCCCCC[N+](C)(C)CCN(Cc1ccc(OC)cc1)c1ncccn1 | 25.1µM*! | ? | 10µM* | -55.0* | -75.8 | 35.5µM*!
CCCCN(CCCNc1ncnc2nc[nH]c12)c1ccccc1 | ? | ? | 3.16µM* | -4.0 | -4.4 | ?
SMILES | S2 tox | TGFb inhibitor | HepG2 viability | D3 antag | D3 ag | ATXN2 expr inh
CC(C)c1ccc(NC(=O)[C@H](NC(=O)[C@@H]2Cc3ccccc3CN2)c2ccccc2)cc1 | i | -4.8% | -26.1% | -97.7* | -18.7 | 9.9%
Cc1ccc2oc(C(=O)Nc3c(C(=O)Nc4ccccc4)oc4ccccc34)cc(=O)c2c1 | i | -11.9% | 3.8% | / | 1.4 | 1.6%
CCOC(=O)C(CC)N1CCN(Cc2ccc(F)cc2)C(=O)C1=O (configuration not stated) | i | -25.8% | 1.1% | / | 5.0 | 2.6%
COc1ccnc(CSC(N)=Nc2ccccc2OC)c1 | ? | ? | -3.1% | -75.1* | -2.7 | -26.6%
OC(COc1ccc(Cl)cc1)CN1CCN(c2cccc(Cl)c2)CC1 (configuration not stated) | i | ? | -36.0% | ? | 1.1 | 0.0%
O=C(NC(c1ccc(Cl)cc1)c1cc(Cl)c2cccnc2c1O)c1cccnc1 (configuration not stated) | i | ? | -11.1% | -100.2* | 2.4 | ?
COC(=O)CC1=C(C(=O)OC)C(c2cccs2)C(C#N)=C(N)O1 (configuration not stated) | i | -14.3% | -4.1% | -76.9* | -6.2 | -10.9%
N#Cc1cccc(C(c2nnnn2CCc2ccccc2)N2CCN(C3CCCCC3)CC2)c1 (configuration not stated) | ? | -4.9% | 11.1% | -26.0 | 2.3 | 2.4%
FC(F)(F)c1nnc(-c2ccccc2)nc1Sc1ccccc1 | / | ? | -83.7% | ? | -10.0 | ?
Cc1ccc(OCCCCN2CCc3ccccc3C2)c(C)c1 | i | -29.4% | -35.9% | -106.2* | -31.1 | -20.6%
COc1ccc(C2CC(=O)c3cc(-c4nc(-c5cccc([N+](=O)[O-])c5)cs4)c(=O)n(-c4ccc(C)c(C)c4)c3C2)cc1 (configuration not stated) | i | ? | 0.2% | / | -13.1 | 8.5%
CC1CCCN(c2nc3c(-c4ccc(Cl)cc4)nnn3c3ccccc23)C1 (configuration not stated) | i | -0.4% | 2.9% | / | -1.1 | 11.5%
CCOc1ccc(Cl)cc1-c1cc(C(=O)NCc2ccccc2)[nH]n1 | i | ? | -0.3% | -18.7 | -16.1 | -14.6%
CCCCNC(=O)c1c(-c2ccccc2)c(-c2ccccc2)nn(C)c1=O | / | 0.1% | 4.4% | / | 6.7 | /
OC(c1cccc(Cl)c1)c1ncc(-c2ccc3ccccc3c2)[nH]1 (configuration not stated) | i | ? | -48.6% | -15.6 | -9.1 | 13.5%
